According to PubChem BioAssay (NCI):
This is part of a sample that, as a whole, favours compounds with a hit. Of some 83,000 tested, about 20% had one in any assay.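 Activity criterion: percent growth below 10, measured after cells in 96-well plates were exposed to a single compound concentration for 48 hours.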 Active and inactive are the calls of the source.

What follows are compounds tested on NCI-H23 lung (assay: NCI-60 one-dose screen, 48 h (100 = growth as untreated, 0 = no growth, -100 = all killed)). Settings: 10 µM unless noted.

Compound | growth
COC(=O)c1cc(=O)nc(N/N=C/c2ccc(C)cc2)s1 | 107% (inactive)
COc1cc(C(=O)/C=C/c2cc(-c3ccc4c(c3)OCO4)n[nH]2)cc(OC)c1OC | 24.5% (inactive)
O=C(/C=C\c1ccc2c(c1)OCO2)/C=C/c1ccc2c(c1)OCO2 | 84.8% (inactive)
COc1cc(-c2cc(-c3nc4cc(Cl)c(Cl)cc4[nH]3)[nH]n2)cc(OC)c1OC | 75.3% (inactive)
COC1=C(Br)C(=O)C(OC)=C(Br)C1=O | 105% (inactive)
COc1ccc2c(c1)C/C(=C\c1cc(-c3ccc4c(c3)OCO4)n[nH]1)C2=O | 111% (inactive)
CC(C)(C)c1ccc(OP(=S)(N/N=C/c2ccccc2O)Oc2ccc(C(C)(C)C)cc2)cc1 | 58.1% (inactive)
OCC12CCCC(CO)(COC1)C2O (stereo unspecified) | 97% (inactive)
COc1ccc(-c2cc(/C=C/C(=O)c3ccc(N)cc3)[nH]n2)cc1 | 27.3% (inactive)
O=c1c(CNc2ccc(S(=O)(=O)Nc3ncccn3)cc2)coc2ccccc12 | 102% (inactive)
NC(Cc1ccc(O)cc1)C(=O)N/N=C/c1ccccc1O (stereo unspecified) | 99.9% (inactive)
COc1ccc2c(c1)C/C(=C\c1cc(-c3cc(OC)c(OC)c(OC)c3)n[nH]1)C2=O | 90.2% (inactive)
O=c1c(CNc2ccc(S(=O)(=O)Nc3nccs3)cc2)coc2ccccc12 | 110% (inactive)
Nc1c(C(=O)Nc2cccc(Cl)c2)sc2ncc(Cl)cc12 | 87% (inactive)
CCN(CC)CCCCCNc1cc(OC(=O)c2ccccc2)cc2cccnc12 | 92% (inactive)
Fc1ccc2nc(-c3cc(-c4ccc5c(c4)OCO5)n[nH]3)[nH]c2c1 | 64% (inactive)
C#Cc1cc2c(N)c(C(=O)c3cc(OC)c(OC)c(OC)c3)[nH]c2cc1OC | 43.1% (inactive)
Cc1cc(Cl)c2c(N(C)C)cccc2n1 | 96% (inactive)
COc1ccc(/C=C2\N=C(c3ccccc3)N(c3cc(OC)c(OC)cc3C(=O)N3N=C(C)CC3=O)C2=O)cc1 | 102% (inactive)
COc1ccc2nc(-c3c(-c4ccccc4)nc4ncccn34)[nH]c2c1 | 105% (inactive)
O=C1C=C(C(O)c2ccc(O)cc2)C(=O)c2ccccc21 (stereo unspecified) | 89.2% (inactive)
Cc1ccc(-c2nc3ccc(Cl)cc3c(=O)n2N2C(=O)CSC2c2ccccc2Cl)cc1 (stereo unspecified) | 91.1% (inactive)
NS(=O)(=O)c1ccc(CCNC(=O)/C=C/c2ccc(Cl)cc2)cc1 | 107% (inactive)

Each compound was assayed on NCI-H226 lung in the same assay as above. Settings: 10 µM unless noted.

Compound | growth
O=C1C=Cc2ncccc2C1=O | 81.8% (inactive)
COc1cc2c(cc1OC)C(=O)/C(=C/c1cc(-c3ccc4c(c3)OCO4)n[nH]1)C2 | 47.1% (inactive)
CCN(CC)CCCCCCNc1ccnc2cc(Cl)ccc12 | 108% (inactive)
COC(c1ccccc1)(c1ccccc1)c1ccccc1 | 101% (inactive)
CC(CNc1nc(Nc2ccc(Cl)c(Cl)c2)nc(C(Cl)(Cl)Cl)n1)N(C)C (stereo unspecified) | 40.8% (inactive)
COc1cccc2c1C(=O)c1c(O)c3c(c(O)c1C2=O)C[C@@](O)(C(=O)CO)C[C@@H]3OC1C[C@H](N)[C@H](O)[C@H](C)O1 (stereo partly specified) | -40.5% (active)
NC(=O)[C@@H]1CC2CCC1C2 (stereo partly specified) | 103% (inactive)
COc1cc2[nH]c(C(=O)c3cc(OC)c(OC)c(OC)c3)c(N)c2cc1C#CCO | 27.9% (inactive)
CN(C)c1ccc(N=C2C=CC(=O)C=C2)cc1 | 95.1% (inactive)
COc1ccc(C(=O)c2cc(OC)c(OC)c(OC)c2)cc1/C=C/C(=O)c1cc(OC)c(OC)c(OC)c1 | 89.5% (inactive)
Nc1c(C(=O)Nc2cccc(Br)c2)sc2nc3c(cc12)C(=O)CCC3 | 75.1% (inactive)
O=C1NC(=Nc2ccc(S(=O)(=O)Nc3nccs3)cc2)S/C1=C\c1coc2ccccc2c1=O | 97.8% (inactive)
COc1ccc(C(=O)/C=C/c2cc(-c3cc(OC)c(OC)c(OC)c3)n[nH]2)cc1OC | 20.8% (inactive)
COc1cc2[nH]c(C(=O)c3cc(OC)c(OC)c(OC)c3)c(N)c2cc1C#CC1CC1 | 50.2% (inactive)
O=C(NC1=CC(=O)c2ccccc2C1=O)c1ccccc1 | 37.3% (inactive)
COC(=O)c1cc(=O)nc(N/N=C/c2ccc(C)cc2)s1 | 98.5% (inactive)
COc1cc(C(=O)/C=C/c2cc(-c3ccc4c(c3)OCO4)n[nH]2)cc(OC)c1OC | 38.1% (inactive)
O=C(/C=C\c1ccc2c(c1)OCO2)/C=C/c1ccc2c(c1)OCO2 | 67.7% (inactive)
COc1cc(-c2cc(-c3nc4cc(Cl)c(Cl)cc4[nH]3)[nH]n2)cc(OC)c1OC | 38% (inactive)

Compound | growth
COC1=C(Br)C(=O)C(OC)=C(Br)C1=O | 102% (inactive)
COc1ccc2c(c1)C/C(=C\c1cc(-c3ccc4c(c3)OCO4)n[nH]1)C2=O | 86.5% (inactive)
CC(C)(C)c1ccc(OP(=S)(N/N=C/c2ccccc2O)Oc2ccc(C(C)(C)C)cc2)cc1 | 58.6% (inactive)
OCC12CCCC(CO)(COC1)C2O (stereo unspecified) | 99.8% (inactive)
COc1ccc(-c2cc(/C=C/C(=O)c3ccc(N)cc3)[nH]n2)cc1 | 24.5% (inactive)
O=c1c(CNc2ccc(S(=O)(=O)Nc3ncccn3)cc2)coc2ccccc12 | 103% (inactive)
NC(Cc1ccc(O)cc1)C(=O)N/N=C/c1ccccc1O (stereo unspecified) | 103% (inactive)
COc1ccc2c(c1)C/C(=C\c1cc(-c3cc(OC)c(OC)c(OC)c3)n[nH]1)C2=O | 82.3% (inactive)
O=c1c(CNc2ccc(S(=O)(=O)Nc3nccs3)cc2)coc2ccccc12 | 96.1% (inactive)
Nc1c(C(=O)Nc2cccc(Cl)c2)sc2ncc(Cl)cc12 | 75.7% (inactive)
CCN(CC)CCCCCNc1cc(OC(=O)c2ccccc2)cc2cccnc12 | 118% (inactive)
Fc1ccc2nc(-c3cc(-c4ccc5c(c4)OCO5)n[nH]3)[nH]c2c1 | 66.1% (inactive)
C#Cc1cc2c(N)c(C(=O)c3cc(OC)c(OC)c(OC)c3)[nH]c2cc1OC | 50% (inactive)
Cc1cc(Cl)c2c(N(C)C)cccc2n1 | 101% (inactive)
COc1ccc(/C=C2\N=C(c3ccccc3)N(c3cc(OC)c(OC)cc3C(=O)N3N=C(C)CC3=O)C2=O)cc1 | 90.1% (inactive)
COc1ccc2nc(-c3c(-c4ccccc4)nc4ncccn34)[nH]c2c1 | 106% (inactive)
O=C1C=C(C(O)c2ccc(O)cc2)C(=O)c2ccccc21 (stereo unspecified) | 112% (inactive)
Cc1ccc(-c2nc3ccc(Cl)cc3c(=O)n2N2C(=O)CSC2c2ccccc2Cl)cc1 (stereo unspecified) | 86.6% (inactive)
NS(=O)(=O)c1ccc(CCNC(=O)/C=C/c2ccc(Cl)cc2)cc1 | 107% (inactive)
